# PubChem BioAssay (Tox21)
# Records with an inconclusive call do not appear. Activity calls are given as the source filed them. The call rests on the fitted dose curve.
# Test: qHTS assay to identify small molecule agonists of the hypoxia (HIF-1) signaling pathway - cell viability counter screen (AID 1224844); further: nearly all actives have a fitted effect of over 50% in size
# Details: HRE-bla ME-180 viability, CellTiter-Glo luminescence, 17 h; series mostly up to 76.8 µM; activity change, negative = cytotoxicity: at the top concentration
# Source text: National Center for Advancing Translational Sciences [NCATS]
# NIH Chemical Genomics Center [NCGC]
# U.S. Environmental Protection Agency [EPA]
# National Institutes of Environmental Health Sciences [NIEHS]
# National Toxicology Program [NTP]
# U.S. Food and Drug Administration [FDA]
# Hypoxia-inducible factor-1 (HIF-1) is the major hypoxia-regulated transcription factor that controls cellular responses to low oxygen concentration. HIF-1 is composed of two subunits: hypoxia responsive HIF-1-alpha and constitutively expressed HIF-1-beta, which is also known as aryl hydrocarbon receptor nuclear translocator. During hypoxic conditions, HIF-1-alpha heterodimerizes with HIF-1-beta and translocates into the nucleus where the HIF-1 complex binds to the hypoxia-response element (HRE) and activates expression of target genes such as VEGF (vascular endothelial growth factor). The HIF-1 pathway is essential to normal growth and development, and is involved in the pathophysiology of cancer, inflammation, and ischemia.
# Using a beta-lactamase reporter-gene under control of the hypoxia response element, a cell-based assay [CellSensor(TM) HRE-bla ME-180 from Life Technologies, Carlsbad, CA] was used to measure hypoxia-induced signaling. Tox21 10K library compounds were measured for their ability to induce the reporter gene activity. The cytotoxicity of the Tox21 compound library against HRE-bla ME-180 cell line was tested in parallel by measuring cell viability using CellTiter-Glo assay (Promega, Madison, WI) in the same assay wells.
# Tox21 Assay Protocol Summary:
# HRE-bla ME-180 cells were dispensed at 2,000 cells per well in 6 uL of assay medium containing 0.5% dialyzed FBS into black wall/clear-bottom 1536-well plates using a Multidrop Combi (Thermo Scientific, Waltham, MA) dispenser. After the assay plates were incubated at 37C and 5% CO2 for 5 hrs, 23 nL of compounds dissolved in DMSO, positive controls or DMSO only was transferred to each well of the assay plate using a Pintool station (Kalypsys, San Diego, CA). The assay plates were incubated at 37C and 5% CO2 for 17 hrs. One uL of LiveBLAzerTM B/G FRET substrate (CCF4-AM) (Life Technologies) was added to each well using a Flying Reagent Dispenser (FRD, Aurora Discovery, San Diego, CA). After 2 hr incubation at room temperature, fluorescence intensity (405 nm excitation, 460 nm and 530 nm emissions) was measured using an Envision plate reader (PerkinElmer, Shelton, CT). For cytotoxicity, 4 ul/well of CellTiter-Glo reagent was added into the assay plates using an FRD. After 30 min incubation at room temperature, the luminescence intensity was measured using a ViewLux plate reader (PerkinElmer).
# On the % scale 0 is the no-effect control and ±100 the full control effect; potency means the concentration at half of the fitted maximal effect.
Structure (SMILES),"activity change, negative = cytotoxicity",Potency
CC(C)(C)C(=O)C(Oc1ccc(Cl)cc1)n1cncn1 (stereo not given),-5.35% (inactive),
OC(c1ccccc1)(c1ccccc1)C1CCNCC1,0.733% [at 35.3 µM] (inactive),
C[C@]12CC[C@H]3[C@@H](CCC4=CC(=O)CC[C@@]43C)[C@@H]1CC[C@@H]2C(=O)O,-2.94% [at 35.3 µM] (inactive),
C=C(C)[C@@H]1CC=C(C=O)CC1,2.03% (inactive),
CCOC(=O)CP(=O)(OCC)OCC,-0.544% (inactive),
O=C(Cc1ccccc1)OCc1ccccc1,4.26% (inactive),
O=C(Oc1ccc(Br)cc1)N1CCN2CCC1CC2,-1.07% (inactive),
CCOC(=O)N(C)C(=O)CSP(=S)(OCC)OCC,-3.05% (inactive),
Cc1cc(C)c(C(=O)P(=O)(C(=O)c2c(C)cc(C)cc2C)c2ccccc2)c(C)c1,3.36% (inactive),
CCCCC(=O)Cl,-6.02% (inactive),
Cc1coc2c1CCC(C)C2 (stereo not given),-14.7% (inactive),
O=C(CCN1CC1)OCC(CO)(COC(=O)CCN1CC1)COC(=O)CCN1CC1,-0.581% (inactive),
CCOC(=O)/C=C(C)/C=C/C[C@@H](C)CCCC(C)C,7.17% (inactive),
CC(C)(C)OC(=O)c1ncn2c1[C@@H]1CCCN1C(=O)c1c(Br)cccc1-2,-26.8% [at 35.3 µM] (inactive),
N#Cc1ccncc1,1.72% (inactive),
CC(=O)C(Cl)Cl,2.35% (inactive),
CNC(=O)Oc1ccc(N(C)C)c(C)c1,3.04% (inactive),
CCOC(=O)C1(c2ccccc2)CCN(CCc2ccc(N)cc2)CC1,-5.37% [at 35.3 µM] (inactive),
O=C(O)c1cccc(Cl)c1,2.01% (inactive),
CSc1ccc(C(=O)C(C)(C)N2CCOCC2)cc1,15% (inactive),

Structure (SMILES),"activity change, negative = cytotoxicity",Potency
Nc1cc2c3c(c1)C(c1ccccc1)=N[C@@H](NC(=O)c1cccnc1)C(=O)N3CC2,-15.1% (inactive),
N#CCNCC#N,-0.38% (inactive),
Oc1c(Cl)cccc1Cl,7.7% (inactive),
CCOP(=S)(OCC)Oc1cc(-c2ccccc2)on1,-1.3% (inactive),
CCN(Cc1ccc(Cl)nc1)/C(=C/[N+](=O)[O-])NC,-4.21% [at 35.3 µM] (inactive),
Cc1ncc2n1-c1ccc(Cl)cc1C(c1ccccc1F)=NC2,-13.5% [at 35.3 µM] (inactive),
C=CCC1=C(C)[C@@H](OC(=O)[C@@H]2[C@@H](C=C(C)C)C2(C)C)CC1=O,,54.9 µM (active)
O=NN1CCN(N=O)CC1,-2.3% (inactive),
CCOC(=O)NC(=S)Nc1ccccc1NC(=S)NC(=O)OCC,-9.36% (inactive),
O=C(O)c1ccc2[nH]cc(CCCCN3CC=C(c4ccccc4)CC3)c2c1,1.5% [at 35.3 µM] (inactive),
O=C1CN=C(c2ccccc2)c2cc([N+](=O)[O-])ccc2N1,-3.33% [at 35.3 µM] (inactive),
CCCCCCI,-15.5% (inactive),
CCC/C(=N\OCC)C1=C(O)CC(CC(C)SCC)CC1=O (stereo not given),12.1% (inactive),
C[C@]1(O)CC[C@H]2[C@@H]3CCC4=CC(=O)CC[C@]4(C)[C@@]3(F)[C@@H](O)C[C@@]21C,-8.89% (inactive),
COc1cc(OC)nc(NC(=O)NS(=O)(=O)c2ncccc2C(=O)N(C)C)n1,7.45% (inactive),
CNC(=O)Oc1cccc(C(C)C)c1,13.1% (inactive),
Cc1ccccc1CO[C@@H]1C[C@@]2(C(C)C)CC[C@]1(C)O2,4.02% (inactive),
CCOP(=S)(Oc1cnc(C(C)(C)C)nc1)OC(C)C (stereo not given),0.533% (inactive),
CCCCc1ccc(O)cc1,-13.5% (inactive),
CC(C)[N+](=O)[O-],-5.07% (inactive),
